# Screens (PubChem)
# HP1b binding inh: HTS for Inhibitors of HP1-beta Chromodomain Interactions with Methylated Histone Tails. Chromobox protein homolog 1 (Homo sapiens), P83916. AlphaScreen HP1-beta / biotin-H3K9me3 peptide binding. Potency, µM (series often up to 114 µM), for the others: top-dose activity change, negative = inhibition, actives largely listed as inhibitors. 0.56% of 390,000 active. AID 540317, 2011; further: nearly all actives have a fitted effect of over 70% in size
#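 HP1-beta protein (50 nM final) preincubated 30 min at room temperature with biotinylated H3(1-18)K9me3 peptide (50 nM) in PBS pH 7.4, 0.01% Tween-20, then compound added for 30 min. AlphaScreen streptavidin donor/nickel chelate acceptor beads (10 ug/mL final), 30 min dark, luminescence read.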
# BAZ2B block: qHTS Assay for Inhibitors of BAZ2B; Bromodomain adjacent to zinc finger domain protein 2B (Homo sapiens), Q9UIF8; Potency, µM (highest dose often 114 µM), without a hit: at the top dose activity change, negative = inhibition, most hits filed as inhibitors; 4.4% of 360,000 active; AlphaScreen BAZ2B-H3K14Ac peptide displacement; further: on the % scale 0 is the no-effect control and ±100 the full control effect; nearly all actives have a fitted effect of over 60% in size
# Target sequence (Q9UIF8 whole entry, looked up, the tested form may be a part): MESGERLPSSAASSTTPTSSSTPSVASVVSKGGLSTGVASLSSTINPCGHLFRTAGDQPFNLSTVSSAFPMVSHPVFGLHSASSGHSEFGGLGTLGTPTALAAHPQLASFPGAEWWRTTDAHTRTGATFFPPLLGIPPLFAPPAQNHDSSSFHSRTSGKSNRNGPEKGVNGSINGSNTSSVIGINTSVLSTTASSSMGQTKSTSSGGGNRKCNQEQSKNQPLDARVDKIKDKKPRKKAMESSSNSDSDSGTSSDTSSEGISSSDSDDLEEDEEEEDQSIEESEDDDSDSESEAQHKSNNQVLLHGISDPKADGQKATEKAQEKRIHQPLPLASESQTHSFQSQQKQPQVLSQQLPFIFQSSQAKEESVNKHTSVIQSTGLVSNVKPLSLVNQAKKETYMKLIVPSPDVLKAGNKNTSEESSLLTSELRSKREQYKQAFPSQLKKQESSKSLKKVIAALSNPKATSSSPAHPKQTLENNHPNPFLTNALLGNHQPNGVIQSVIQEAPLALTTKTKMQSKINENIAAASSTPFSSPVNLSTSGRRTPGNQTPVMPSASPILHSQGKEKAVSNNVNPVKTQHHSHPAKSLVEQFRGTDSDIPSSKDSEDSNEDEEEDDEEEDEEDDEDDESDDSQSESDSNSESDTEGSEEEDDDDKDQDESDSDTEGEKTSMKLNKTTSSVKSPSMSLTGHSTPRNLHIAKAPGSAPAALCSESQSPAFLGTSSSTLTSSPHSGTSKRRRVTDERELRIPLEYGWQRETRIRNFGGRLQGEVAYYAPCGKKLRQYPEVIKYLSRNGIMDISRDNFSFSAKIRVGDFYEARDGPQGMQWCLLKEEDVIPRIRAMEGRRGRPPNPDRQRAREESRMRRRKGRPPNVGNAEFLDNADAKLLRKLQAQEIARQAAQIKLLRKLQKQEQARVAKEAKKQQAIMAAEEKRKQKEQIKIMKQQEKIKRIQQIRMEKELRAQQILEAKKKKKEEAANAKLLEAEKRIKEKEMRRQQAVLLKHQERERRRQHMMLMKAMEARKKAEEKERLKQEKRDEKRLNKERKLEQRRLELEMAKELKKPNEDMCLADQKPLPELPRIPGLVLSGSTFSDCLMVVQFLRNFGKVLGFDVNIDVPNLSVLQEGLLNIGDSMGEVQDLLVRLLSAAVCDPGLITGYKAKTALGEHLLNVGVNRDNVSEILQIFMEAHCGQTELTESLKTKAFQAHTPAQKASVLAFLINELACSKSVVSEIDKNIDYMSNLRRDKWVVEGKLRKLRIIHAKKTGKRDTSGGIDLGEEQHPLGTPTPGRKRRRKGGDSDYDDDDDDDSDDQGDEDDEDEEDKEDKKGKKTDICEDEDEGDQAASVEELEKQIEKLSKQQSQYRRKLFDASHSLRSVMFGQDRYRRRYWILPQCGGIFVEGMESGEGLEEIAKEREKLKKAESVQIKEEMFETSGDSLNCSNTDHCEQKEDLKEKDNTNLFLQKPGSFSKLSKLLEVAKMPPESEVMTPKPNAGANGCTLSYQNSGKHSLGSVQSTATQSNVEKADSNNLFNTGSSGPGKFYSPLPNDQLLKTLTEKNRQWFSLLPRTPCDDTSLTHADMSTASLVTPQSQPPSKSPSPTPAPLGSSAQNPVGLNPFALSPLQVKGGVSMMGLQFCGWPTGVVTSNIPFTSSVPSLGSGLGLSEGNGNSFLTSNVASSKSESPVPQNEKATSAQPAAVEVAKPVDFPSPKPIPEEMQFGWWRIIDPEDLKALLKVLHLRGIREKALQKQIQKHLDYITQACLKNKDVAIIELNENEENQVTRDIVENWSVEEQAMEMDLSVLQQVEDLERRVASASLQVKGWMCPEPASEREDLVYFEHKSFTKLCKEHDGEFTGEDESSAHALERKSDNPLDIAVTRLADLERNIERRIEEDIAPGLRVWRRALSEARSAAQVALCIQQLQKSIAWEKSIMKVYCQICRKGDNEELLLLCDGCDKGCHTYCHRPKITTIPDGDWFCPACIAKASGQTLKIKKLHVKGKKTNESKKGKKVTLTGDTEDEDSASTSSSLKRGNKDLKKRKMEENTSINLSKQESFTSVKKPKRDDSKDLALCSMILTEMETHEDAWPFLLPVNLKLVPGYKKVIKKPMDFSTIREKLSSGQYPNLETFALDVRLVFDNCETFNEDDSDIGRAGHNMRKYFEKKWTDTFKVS
#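 BAZ2B (50 nM) with biotin-H3(5-23)K14Ac peptide (50 nM) in PBS pH 7.4, 0.01% Tween-20, preformed 30 min, then compound 30 min at room temperature; top concentration 110uM. AlphaScreen streptavidin donor/nickel chelate acceptor beads (10 ug/mL final), 20 min dark, signal read.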
# JMJD2A Tudor inh: qHTS Assay for Inhibitors of JMJD2A-Tudor Domain; 4.4% of 390,000 active; Lysine-specific demethylase 4A (Homo sapiens), O75164; Potency, µM (titrated, usually from 114 µM), for the others: top-dose activity change, negative = inhibition, most hits filed as inhibitors; AlphaScreen JMJD2A-Tudor / H3K4me3 peptide binding; further: on the % scale 0 is the no-effect control and ±100 the full control effect; nearly all actives have a fitted effect of over 50% in size
# GLS inhibitor: qHTS for Inhibitors of Glutaminase (GLS) | 0.21% of 410,000 active | GLS enzymatic activity, qHTS titration | Potency, µM (top dose mostly 45.5 µM), inactives show top-dose activity change, negative = inhibition, hits mostly inhibitors | Glutaminase kidney isoform, mitochondrial (Homo sapiens), O94925; further: on the % scale 0 is the no-effect control and ±100 the full control effect
#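 Enzyme dispensed in phosphate buffer (45 mM, pH 8.2, 0.02% Tween-20), compounds pinned in, then 1 mM L-glutamine solution and the glutamate oxidase–HRP–Amplex Red mix added; fluorescence read immediately and again after 30 min at room temperature.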
# G9a block: qHTS Assay for Inhibitors of Histone Lysine Methyltransferase G9a; Histone-lysine N-methyltransferase EHMT2 (Homo sapiens), Q96KQ7; G9a H3K9 monomethylation, AlphaScreen, 2 h; Potency, µM (titrated, usually from 102 µM), for inactives: top-dose activity, negative = inhibition, most hits filed as inhibitors; 8.8% of 350,000 active; AID 504332, 2011; further: on the % scale 0 is the no-effect control and ±100 the full control effect; nearly all actives have a fitted effect of over 75% in size
#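 AlphaScreen detection with an anti-monomethyl H3K9 antibody quantified product after a 2 h room-temperature reaction containing 500 nM biotinylated H3K9 peptide, 20 µM SAM and 20 nM enzyme, which had been preincubated 15 min with compound.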
# Active calls of the source: *; ? = inconclusive; . = not tested or not shown; ! = not active in a repeat; [ ] = dose if it differs, or a comment. Compounds with a hit are over-represented: about 10% of the library has one in this group of screens. The call rests on the fitted dose curve; in most records, active means well fitted curve in the direction sought with a large enough effect; inconclusive means small, poorly fitted or top-dose-only effect, or another doubt; inactive means no such curve, though single readings can be large; an effect the other way counts as inactive or inconclusive. Potency means the concentration at half of the fitted maximal effect.
SMILES,HP1b binding inh,BAZ2B block,JMJD2A Tudor inh,GLS inhibitor,G9a block
CC(=O)N1CCN(CC(=O)Nc2ccc(C#N)c(Cl)c2)CC1,30%,0%,-18%,1%,-15%
CCOC(=O)c1c(C)n(Cc2ccco2)c2c1cc(O)c1ccccc12,7%,-11%,-18%,15%,16µM*
CC(=O)OC(C)(C)/C=C/C(=O)[C@](C)(O)C1[C@H](O)C[C@@]2(C)C3CC=C4C(C[C@H](O)C(=O)C4(C)C)[C@]3(C)C(=O)C[C@]12C (some centres undefined),45%,.,-6%,1%,.
COc1cc(Br)c(CNCCc2ccc3c(c2)OCO3)cc1OC,?,?,25µM*,0%,8.9µM*
Cc1ccc(/C=C2\C(=O)NC(=O)N(CCc3ccc(F)cc3)C2=O)s1,31%,-11%,-2%,-6%,?
CC1=C(C(=O)O)N2C(=O)[C@@H](NC(=O)CCCC(=O)O)[C@H]2SC1,55%,-7%,-34%,1%,-132%[59 µM]
c1cc2c(cc1CN1CCNCC1)OCO2,23%,-13%,-12%,1%,-27%
COc1cc([C@@H]2c3cc4c(cc3[C@@H](O)C3COC(=O)C32)OCO4)cc(OC)c1O (some centres undefined),29%,.,-12%,-13%,.
CCCN(CCC)[C@H]1CCc2c(F)ccc(O)c2C1,.,.,.,.,50µM*
CC(C)(O)C1C2OC(=O)C1[C@]1(O)C[C@H]3O[C@]34C(=O)O[C@H]2[C@]14C (some centres undefined) (tested in a mixture with another compound),.,.,.,5%,22%[12.7 µM]
CCOC(=O)c1ccc2c(c1)n(CCO)c(C)[n+]2CC,19%,10%,50µM*,11%,35µM*
CN1/C(=C\C=Nc2ccccc2)C(C)(C)c2ccccc21,17%,?,-14%,24%,79µM*
O=C(COc1ccc(Br)cc1)Nc1ccc(Cl)cc1C(=O)c1ccccc1,16%,-1%,-10%,-5%,11%[59 µM]
O=C(COc1cc(Cl)ccc1Cl)Nc1ccc(Cl)cc1C(=O)c1ccccc1,17%,-1%,-21%,-6%,-24%[59 µM]
C[C@]12CC[C@H](O)C[C@H]1CCC1C2CC[C@]2(C)[C@@H](c3ccc(=O)oc3)C[C@H]3O[C@]132 (some centres undefined),.,.,.,0%,-34%[12.7 µM]
CCN(CCCl)c1cc(CN(C)C)cc(NC(=O)c2ccc(C(=O)Nc3cc(CN(C)C)cc(N(CC)CCCl)c3)cc2)c1,10µM*,.,13µM*,13%,.
COc1ccccc1N1CCN(Cc2ccc(Br)s2)CC1,?,50µM*,0.89µM*,34%,-2%[12.7 µM]
CC(C)c1cccc(C(C)C)c1OC(=O)NC(=O)c1c(F)cccc1F,45%,2%,-20%,-7%,15%[12.7 µM]
O=P(C(Cl)Cl)(N1CCCCC1)N1CCCCC1,.,5%,-1%,-1%,4%
CC1Oc2cc3c(-c4c(O)cc(O)c5c(O)c6c(cc45)OC(C)C(C)C6=O)c(O)cc(O)c3c(O)c2C(=O)C1C (centres undefined),?,32µM*,45µM*,7.9µM*,13µM*
O=C1NC(=O)C(=Cc2ccc(OCCOc3ccc([N+](=O)[O-])cc3)cc2)C(=O)N1,-4%,45µM*,50µM*,?,22µM*
Cc1cccc(N2CCN(C(=O)C34CC5CC(CC(C5)C3)C4)CC2)c1C,57%,-15%,-7%,2%,1.6µM*
Cc1ccc(/C=C2\C(=O)NC(=O)N(CCc3ccc(F)cc3)C2=O)o1,27%,-8%,-24%,2%,3.2µM*
O=C1CC(N2CC=C(c3ccccc3)CC2)C(=O)N1c1ccc(F)cc1 (centres undefined),7%,-25%,?,-4%,10µM*
C=CCN1C(=O)/C(=C\c2ccc(N3CCOCC3)o2)C(=O)NC1=S,1%,1%,-9%,-10%,8.9µM*
SMILES,HP1b binding inh,BAZ2B block,JMJD2A Tudor inh,GLS inhibitor,G9a block
Fc1ccccc1-c1n[nH]c(=S)n1Cc1ccccc1,2%,-3%,22µM*,-7%,3.5µM*
Cn1c(O)c(C=Nc2ccccc2)c(=O)n(C)c1=O,4%,8%,-7%,-4%,2%
CN(C)c1ccc(/C=C2/C(=O)NC(=O)N(CCc3ccc(F)cc3)C2=O)cc1,0%,?,28µM*,43%,?
O=C1NC(=O)C(=Cc2ccc(-c3ccc(Cl)cc3)o2)C(=O)N1,14%,?,?,-1%,6.3µM*
O=[N+]([O-])c1ccc(O)c([N+](=O)[O-])c1,18%,.,?,-7%,-49%[2.33 µM]
CCCOC(=O)Cc1ccc(OCC(=O)N(CC)CC)c(OC)c1,.,.,.,-3%,.
CCN(CC)c1ccc(CN2CC=C(c3ccc(F)cc3)CC2)cc1,45µM*,79µM*,50µM*,-7%,45µM*
CCCCOP(=O)(OCCCC)C(Nc1ccc(C(=O)OCC)cc1)c1ccncc1 (centres undefined),50%,21%,-11%,0%,7%
O=C1NC(=O)N(Cc2ccco2)C(=O)/C1=C/C=C/c1ccco1,11µM*,32µM*,35µM*,44%,-175%[59 µM]
Cc1c(C(c2ccc(F)cc2)c2c(O)c3ccccc3oc2=O)c(=O)n(-c2ccccc2)n1C (centres undefined),21%,-21%,-13%,-1%,-22%[59 µM]
CCCN1CCO[C@@H]2c3cc(O)ccc3OC[C@H]21,76%,-3%,-9%,32%,18µM*!
Cc1ccc(/C=C2\C(=O)NC(=S)N(c3cccc(F)c3)C2=O)o1,?,50µM*,45µM*,?,1.8µM*
O=C(CNC(=O)c1ccc(Cl)cc1)Nc1ccc(Br)cc1C(=O)c1ccccc1,-7%,-8%,?,-13%,-14%[59 µM]
Cc1cc(C=C2C(=O)NC(=S)NC2=O)c(C)n1C1CCCC1,25%,79µM*,-23%,1%,45µM*
O=C(Nc1ccc2nc(-c3cccs3)c(-c3cccs3)nc2c1)N1CCCCC1,57%,.,13%,.,.
CN1C(=O)C(=Cc2coc3ccccc3c2=O)C(=O)N(C)C1=O,15%,-4%,-18%,26%,32µM*
NC1=Nc2ccccc2Oc2ccccc21,-4%,-22%,-18%,4%,3%
Cc1cc(/C=C2\C(=O)NC(=O)N(c3ccc(F)cc3)C2=O)c(C)n1-c1ccc(C(=O)O)cc1,11%,?,-21%,-7%,.
